Assay outcomes deposited in PubChem BioAssay by several laboratories.
BCLXL inh = blocks human Bcl-xL binding to Bim BH3 peptide | Q07817 | GST-Bcl-xL / FITC-Bim BH3 peptide fluorescence polarization | inhibition, % at 10.9 µM | actives 0.7% (n = 320,000);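 active = inhibition above the mean of all tested compounds plus 3 SD, cutoff set per campaign, cut at about 30% in these data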;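 also: inhibitors lower millipolarization by displacing the labeled peptide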
GLD-1 TGE inh = GLD-1-TGE RNA interaction inhibition (C. elegans); purified GLD-1 + fluorescein TGE RNA, fluorescence polarization; inhibition, % at 5.96 µM; actives 0.44% (n = 320,000); AID 2280;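 active = percent inhibition above a per-plate cutoff, the plate mean of test compounds plus 3 SD, cut at about 30% in these data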
MEX-5 binding = C. elegans MEX-5 TCR-2 RNA binding activity. activity score (negative = inhibition of binding), % at 10 µM. Q9XUB2. AID 1832. actives 0.38% (n = 300,000). MEX-5/FITC-TCR2 RNA binding, fluorescence polarization; stronger effect = lower value;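 active = inhibition past about -25% in most replicates, and total fluorescence under double the plate's negative control median, limit read from the data; inconclusive = replicates evenly split on the limit, or fluorescence at least double controls; inactive = too little inhibition in most replicates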
EBV gp42 block = EBV gp42 inhibition; Q1HVG2; Fluorescence polarization binding assay, mP read-out; inhibition, % (tested at 21.74 µM); actives 0.42% (n = 220,000); AID 1085; in the data active = inhibition above about 50%
MCL1-BIM inh = disrupts human MCL1 binding to BIM-BH3 peptide. AID 2057. GST-MCL1 / FITC-Bim-BH3 fluorescence polarization. inhibition, % at 10.9 µM. Q07820. actives 0.68% (n = 320,000);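 active = inhibition above the mean inhibition of all tested compounds plus 3 SD, set per campaign, cut at about 40% in these data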;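 also: higher means more loss of mP so more displacement of Bim peptide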
E coli Lon inh = inhibitors of E. coli Lon protease. P0A9M0. purified E. coli Lon protease, fluorescence polarization. inhibition, % at 7.94 µM. actives 0.42% (n = 360,000). AID 602123; in the data active = inhibition above about 13%, passing the limit was not always enough
Target sequence (P0A9M0 whole entry, looked up): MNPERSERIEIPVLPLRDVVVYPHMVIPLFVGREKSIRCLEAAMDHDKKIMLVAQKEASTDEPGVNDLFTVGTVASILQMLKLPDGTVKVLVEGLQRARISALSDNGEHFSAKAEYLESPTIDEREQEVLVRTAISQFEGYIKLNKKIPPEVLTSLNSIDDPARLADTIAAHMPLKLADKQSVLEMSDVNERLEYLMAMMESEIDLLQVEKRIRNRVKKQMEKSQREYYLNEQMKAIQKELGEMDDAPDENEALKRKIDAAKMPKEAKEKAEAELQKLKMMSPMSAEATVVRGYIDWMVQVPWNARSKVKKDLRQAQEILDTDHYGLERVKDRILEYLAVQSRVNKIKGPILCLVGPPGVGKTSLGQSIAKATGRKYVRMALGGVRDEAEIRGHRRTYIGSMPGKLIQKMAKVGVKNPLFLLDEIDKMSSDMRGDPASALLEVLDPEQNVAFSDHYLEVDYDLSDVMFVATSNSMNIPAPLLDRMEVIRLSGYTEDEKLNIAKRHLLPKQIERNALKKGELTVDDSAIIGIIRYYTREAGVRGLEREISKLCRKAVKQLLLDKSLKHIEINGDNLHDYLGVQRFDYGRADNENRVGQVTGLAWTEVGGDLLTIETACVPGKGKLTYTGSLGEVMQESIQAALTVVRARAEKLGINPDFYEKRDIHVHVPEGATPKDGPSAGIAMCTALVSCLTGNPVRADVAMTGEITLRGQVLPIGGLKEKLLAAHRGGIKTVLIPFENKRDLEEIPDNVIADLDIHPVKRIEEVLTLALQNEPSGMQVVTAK
Bcl-xL conf = counter-screen for MCL1 inhibitors: confirmation of human Bcl-xL inhibitors; shares compounds with MCL1-BIM inh; actives 54% (n = 1,700); inhibition, % at 10.9 µM; AID 2166; GST-Bcl-xL / FITC-Bim BH3 peptide FP binding;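 active = inhibition above a cutoff equal to the mean inhibition of all tested compounds plus 3 SD, cut at about 30% in these data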
MCL1 BIM confirm = confirmation of human MCL1 and BIM-BH3 interaction inhibitors | shares compounds with MCL1-BIM inh | GST-MCL1 / FITC-Bim-BH3 fluorescence polarization | inhibition, % at 10.9 µM | actives 61% (n = 1,700) | AID 2168;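 active = inhibition above the average of all tested compounds plus 3 SD, cut at about 40% in these data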
GLD1 RNA confirm = confirmation of C. elegans GLD-1 TGE RNA binding inhibitors | shares compounds with GLD-1 TGE inh | GLD-1/FL-TGE RNA fluorescence polarization, biochemical | inhibition, % at 5.96 µM | actives 10% (n = 550) | AID 2459;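 active = average inhibition across triplicates above the hit cutoff set in the primary screen, cut at about 32% in these data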
E coli Lon conf = confirmation of E. coli Lon protease inhibitors; shares compounds with E coli Lon inh; purified E. coli Lon, fluorescence polarization; inhibition, % at 7.94 µM; actives 31% (n = 1,400); AID 602230; in the data active = inhibition above about 16%
Each line names hits and unclear results; the compound was inactive in the other large screens (follow-up assays come after a bar, where shown). Sampled rows, rich in hits. Any-hit rate of the full collection: about 1.5%.

COc1cccc2c1C(=O)c1c(O)c3c(c(O)c1C2=O)C[C@@](O)(C(=O)CO)C[C@@H]3O[C@H]1C[C@H](N)[C@H](O)[C@H](C)O1	BCLXL inh active, GLD-1 TGE inh active, MEX-5 binding inconclusive, EBV gp42 block active, MCL1-BIM inh active, E coli Lon inh active | Bcl-xL conf active | MCL1 BIM confirm active | E coli Lon conf active
COc1cc(NC(=O)NS(=O)(=O)c2ccc(C)cc2)cc(OC)c1	none
COCCN(C(=O)c1cccc(OC)c1)c1nnc(-c2ccncc2)s1	none
CC(C)CCn1c(Cl)nc2c1c(=O)n(C)c(=O)n2C	GLD-1 TGE inh 31 | GLD1 RNA confirm inactive
COc1ccc2[nH]c(C)c(CCN(Cc3cccs3)C(=S)Nc3ccccc3)c2c1	BCLXL inh 79, GLD-1 TGE inh 46, MCL1-BIM inh 88, E coli Lon inh 68 | Bcl-xL conf 38 | MCL1 BIM confirm 59 | GLD1 RNA confirm inactive | E coli Lon conf 22
Cc1cccc(N2CCN(C(=O)C3COc4ccccc4O3)CC2)c1C (configuration not stated)	GLD-1 TGE inh 100 | GLD1 RNA confirm inactive
O=C1Nc2ccccc2/C1=C/c1cnc(-c2ccccc2)[nH]1	BCLXL inh 138, GLD-1 TGE inh 73, EBV gp42 block 59, MCL1-BIM inh 162, E coli Lon inh 81 | Bcl-xL conf 102 | MCL1 BIM confirm 117 | E coli Lon conf 30
COC(=O)c1cc(N2CCN(C)CC2)nc2ccccc12	BCLXL inh 138, GLD-1 TGE inh 85, MEX-5 binding inconclusive, EBV gp42 block 82, MCL1-BIM inh 144, E coli Lon inh 96 | Bcl-xL conf inactive | MCL1 BIM confirm inactive | E coli Lon conf 19
COc1ccc(C(=O)c2ccsc2N)cc1	BCLXL inh 105, GLD-1 TGE inh 66, MCL1-BIM inh 108, E coli Lon inh 90 (no result: EBV gp42 block) | Bcl-xL conf inactive | MCL1 BIM confirm inactive | E coli Lon conf inactive
O=c1cc(CN2CCc3ccccc32)nc2sccn12	none
Cc1ccc(C(=O)N2CCOCC2)cc1[N+](=O)[O-]	none
Cc1cc(C)c(S(=O)(=O)N2CCN(C(=O)C3COc4ccccc4O3)CC2)c(C)c1 (configuration not stated)	none (no result: MEX-5 binding, EBV gp42 block)
CC1CCCCC1NC(=O)CSc1nnnn1C (configuration not stated)	none (no result: BCLXL inh, GLD-1 TGE inh, MEX-5 binding, EBV gp42 block, MCL1-BIM inh)
O=C(C1=C(O)C(=O)N(c2ncccn2)C1c1ccc(Cl)cc1)c1ccco1 (configuration not stated)	none
CC1Oc2ccccc2N(CC(=O)NCCN2CCOCC2)C1=O (configuration not stated)	BCLXL inh 31, GLD-1 TGE inh 37, MCL1-BIM inh 49 (no result: EBV gp42 block) | GLD1 RNA confirm inactive
O=C(O)c1[nH]c2ccccc2c1C(c1cc(Cl)cc([N+](=O)[O-])c1O)c1c(C(=O)O)[nH]c2ccccc12	MEX-5 binding -61, MCL1-BIM inh 51, E coli Lon inh 28 (no result: EBV gp42 block) | Bcl-xL conf inactive | MCL1 BIM confirm inactive | E coli Lon conf 19
CC(NC(=O)c1cccc(S(=O)(=O)N2CCc3ccccc32)c1)c1ccco1 (configuration not stated)	none (no result: MEX-5 binding, EBV gp42 block)
COc1ccc(Nc2ccc(N3C(=O)CC(C)C3=O)cc2[N+](=O)[O-])cn1 (configuration not stated)	BCLXL inh 42, GLD-1 TGE inh 38, MCL1-BIM inh 42 | GLD1 RNA confirm inactive
CCOC(=O)C1=C(Cc2ccc(Cl)cc2)C(=O)c2ccccc2C1=O	GLD-1 TGE inh 33 | GLD1 RNA confirm inactive
COCCNc1ccc([N+](=O)[O-])cc1C(=O)Nc1cccc(C)n1	GLD-1 TGE inh 68 | GLD1 RNA confirm inactive
O=C(O)c1ccccc1C(=O)Nc1ccc(-c2csc(-c3ccccc3)n2)cc1	GLD-1 TGE inh 94 | GLD1 RNA confirm inactive
O=C(COC(=O)c1cc(-c2cccc(Br)c2)nc2ccccc12)NCC1CCCO1 (configuration not stated)	none
CC(=O)c1ccc(NC(=O)CCn2c(=S)oc3ccccc32)cc1	GLD-1 TGE inh 43 (no result: EBV gp42 block) | GLD1 RNA confirm inactive
CCOC(=O)Cn1c(-c2ccccc2)nc2ccccc2c1=O	none
Cc1ccc2nc3n(c(=O)c2c1)-c1ccc(Cl)cc1C(=O)NC3Cc1ccccc1 (configuration not stated)	GLD-1 TGE inh 33 (no result: MEX-5 binding, EBV gp42 block, E coli Lon inh) | GLD1 RNA confirm inactive
CCc1ccc(NC(=O)C2CCCN(S(=O)(=O)c3cnc[nH]3)C2)cc1 (configuration not stated)	GLD-1 TGE inh 61 (no result: EBV gp42 block) | GLD1 RNA confirm inactive
CN(C)C(=O)c1cn(-c2ccccc2)c(=O)c2ccccc12	none
CCn1c(SCC(=O)N/N=C/C=C/c2ccco2)nnc1-c1ccccc1	none
O=c1[nH]c(C2CCN(S(=O)(=O)/C=C/c3ccccc3)CC2)nc2c1nnn2Cc1ccccc1	none (no result: EBV gp42 block)
Cc1ccc(/C(N)=N/OC(=O)C(C)c2ccc([N+](=O)[O-])cc2)cc1 (configuration not stated)	none (no result: EBV gp42 block)
O=c1cc(CN2CCCc3ccccc32)nc2sccn12	BCLXL inh 199, MEX-5 binding inconclusive, MCL1-BIM inh active, E coli Lon inh 39 | Bcl-xL conf 134 | MCL1 BIM confirm 166 | E coli Lon conf 86
N#CCCN(CCC#N)C(=O)C1c2ccccc2Oc2ccccc21	BCLXL inh active, GLD-1 TGE inh active, MEX-5 binding inconclusive, MCL1-BIM inh active, E coli Lon inh active (no result: EBV gp42 block) | Bcl-xL conf inactive | MCL1 BIM confirm inactive | E coli Lon conf inactive
O=C(N/N=C/c1cc(Br)c(Br)o1)c1cccnc1	BCLXL inh 94, GLD-1 TGE inh 40, MCL1-BIM inh 126, E coli Lon inh 27 | Bcl-xL conf 34 | MCL1 BIM confirm 44 | GLD1 RNA confirm inactive | E coli Lon conf inactive
CCOC(=O)c1c(-c2ccccc2)oc2cc(CN(C)C)c(O)c(CN(C)C)c12	BCLXL inh 35, GLD-1 TGE inh 37, MCL1-BIM inh 49 (no result: EBV gp42 block) | GLD1 RNA confirm inactive
CCN1C(=O)/C(=C2/Sc3ccccc3N2CC)SC1=S	none (no result: EBV gp42 block)
CN(CCc1ccccc1)C1CCCN(S(=O)(=O)N(C)C)C1 (configuration not stated)	GLD-1 TGE inh 65 (no result: EBV gp42 block) | GLD1 RNA confirm inactive
